Bioassay records (PubChem)
Sampled rows, rich in hits. Any-hit rate of the full collection: about 4.7%.
D1 agonist – human D1 receptor agonism; activation, % at 2 µM; hit rate 1% among 360,000; HEK293 T-REx D1 cells, calcium flux, agonist mode; P21728
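Inducible HEK293 T-REx D1 cells, force-coupled to calcium signalling, were plated at 4000 cells/well with tetracycline and held overnight at 30 C. After no-wash calcium dye loading, compound-evoked calcium rise over 180 s flagged agonists.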
TRHR enhancer – allosterically enhances the human TRH receptor; P34981; TRHR cells, fluo-8 calcium fluorescence, EC20 TRH enhancement; enhancement, % at 2 µM; hit rate 0.66% among 360,000; in the data active = enhancement above about 30%
Target sequence (P34981 whole entry, looked up): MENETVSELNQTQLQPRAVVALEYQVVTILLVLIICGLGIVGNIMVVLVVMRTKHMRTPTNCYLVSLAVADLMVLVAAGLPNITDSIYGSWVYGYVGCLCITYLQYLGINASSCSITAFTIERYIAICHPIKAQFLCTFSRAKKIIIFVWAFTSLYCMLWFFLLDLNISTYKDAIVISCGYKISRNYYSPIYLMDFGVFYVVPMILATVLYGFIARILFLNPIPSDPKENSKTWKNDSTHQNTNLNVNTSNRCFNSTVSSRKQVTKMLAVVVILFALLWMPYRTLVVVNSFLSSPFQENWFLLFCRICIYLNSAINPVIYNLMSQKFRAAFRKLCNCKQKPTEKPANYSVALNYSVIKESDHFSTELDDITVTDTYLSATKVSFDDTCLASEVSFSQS
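TRHR-expressing cells loaded with fluo-8 calcium dye were read kinetically (ex 480/em 530) during compound addition, then stimulated with an EC20 of TRH (10 nM final). Enhancement of the Gq-mediated intracellular calcium response was scored.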
D1 antag – blocks dopamine activation of the human D1 receptor | P21728 | HEK293 TREx D1 cells, calcium flux, dopamine EC80; active compounds read low | activity change, negative = inhibition, % at 10 µM | hit rate 3.2% among 360,000; in the data active = activity change below about -30%
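Tetracycline-induced HEK293 Trex D1 cells, force-coupled to calcium, dye-loaded; compounds added and read 180 s, then EC80 dopamine added and calcium flux tracked kinetically another 180 s.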
D1 potentiator – enhances dopamine response at the human D1 receptor | potentiation, % at 10 µM | AID 504651 | hit rate 0.036% among 360,000 | HEK293 TREx D1 cells, calcium flux, dopamine EC20 potentiation; in the data active = potentiation above about 30%
TRHR agonist – TRH receptor (human) agonism; P34981; TRHR cells, calcium flux fluo-8, FDSS agonist mode; activation, % at 2 µM; hit rate 0.18% among 360,000
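Read-out: compound-evoked intracellular calcium rise in TRHR cells, fluo-8 dye, kinetic FDSS fluorescence at 1 s/cycle following a 10-cycle baseline. Cells cultured overnight before dye loading (30 min–1.5 h, RT).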
Numbers stand for hits. Cut-off read from the data, not from the text of the source, unless noted: active = activation above about 30%; inactive = the rest.

Cc1ccc(-n2nnnc2-c2ccccc2)cc1 was read as D1 agonist inactive, TRHR enhancer inactive, D1 antag inactive, D1 potentiator inactive and TRHR agonist inactive.
CCOc1ccc2c(c1)c(=O)c(S(=O)(=O)c1ccc(Cl)cc1)cn2Cc1ccccc1C was read as D1 agonist inactive, TRHR enhancer 40, D1 antag inactive, D1 potentiator inactive and TRHR agonist inactive.
For O=C(CS(=O)(=O)c1cccc2nsnc12)N1CCN(c2ccc(F)cc2)CC1 the results were D1 agonist inactive, TRHR enhancer inactive, D1 antag inactive, D1 potentiator inactive and TRHR agonist inactive.
For COC(=O)Cc1ccc(NC(=S)N2CCN(C)CC2)cc1 the results were D1 agonist inactive, TRHR enhancer inactive, D1 antag inactive, D1 potentiator inactive and TRHR agonist inactive.
CC(C)NC(=S)N1CCC(Cc2ccccc2)CC1 was read as D1 agonist inactive, TRHR enhancer inactive, D1 antag inactive, D1 potentiator inactive and TRHR agonist inactive.
COc1ccc(Nc2nc(N)nc(CN(C)C3CCCCC3)n2)cc1 was read as D1 agonist inactive, TRHR enhancer inactive, D1 antag -34.0, D1 potentiator inactive and TRHR agonist inactive.
`COc1ccccc1-c1nnc(SC/C(O)=C(\C#N)c2nc3ccccc3[nH]2)n1C1CCCCC1` gave D1 agonist inactive, TRHR enhancer inactive, D1 antag -34, D1 potentiator inactive and TRHR agonist inactive.
S=C(NC1CCCC1)N1CCN(C/C=C/c2ccccc2)CC1 was read as D1 agonist inactive, TRHR enhancer inactive, D1 antag -35.6, D1 potentiator inactive and TRHR agonist inactive.
`CCCc1cc(=O)oc2cc(C)cc(O)c12` gave D1 agonist inactive, TRHR enhancer inactive, D1 antag inactive, D1 potentiator inactive and TRHR agonist inactive.
COc1ccccc1Cc1noc(COc2cccc(C)c2C)n1 was read as D1 agonist inactive, TRHR enhancer inactive, D1 antag -78.0, D1 potentiator inactive and TRHR agonist inactive.
Screening O=c1[nH][nH]c(-c2ccccc2)c1C=Nc1ccc(Cl)cc1 returned D1 agonist inactive, TRHR enhancer inactive, D1 antag inactive, D1 potentiator inactive and TRHR agonist inactive.
For CC(C)c1ccc(NC(=O)C2CCCN2S(=O)(=O)c2ccc3nc(-c4ccccc4)[nH]c3c2)cc1 (stereo not drawn) the results were D1 agonist inactive, TRHR enhancer inactive, D1 antag inactive, D1 potentiator inactive and TRHR agonist inactive.
O=C(Nc1ccccc1)c1ccc2c(c1)CCN2S(=O)(=O)c1ccccc1 was read as D1 agonist inactive, TRHR enhancer inactive, D1 antag -31.8, D1 potentiator inactive and TRHR agonist inactive.
Screening Cc1noc(C)c1CSCC(=O)N(C)CC(=O)Nc1ccccc1Br returned D1 agonist inactive, TRHR enhancer inactive, D1 antag -47.1, D1 potentiator inactive and TRHR agonist inactive.
O=C1CSC(=S)N1/N=C/c1cc(Br)c(O)c(Br)c1 was read as D1 agonist 422, TRHR enhancer 32, D1 antag inactive, D1 potentiator inactive and TRHR agonist 160.
Screening CC1CN(C(=O)COC(=O)CSc2ccc(C(N)=O)cc2[N+](=O)[O-])CC(C)O1 (stereo not drawn) returned D1 agonist inactive, TRHR enhancer inactive, D1 antag inactive, D1 potentiator inactive and TRHR agonist inactive.
CCOC(=O)C(CC)n1cnc2c(cnn2-c2ccc(Cl)cc2)c1=O (stereo not drawn) was read as D1 agonist inactive, TRHR enhancer inactive, D1 antag -32, D1 potentiator inactive and TRHR agonist inactive.
`O=C1N/C(=N\N=C\c2cccs2)SC1Cc1ccc(Cl)c(Cl)c1` (stereo not drawn) gave D1 agonist inactive, TRHR enhancer inactive, D1 antag -43, D1 potentiator inactive and TRHR agonist inactive.
CC1OC(O[C@H]2CC[C@]3(C)C4C=C[C@]56OC[C@@]7(CC[C@@H](C)[C@H](C)C75)[C@H](O)C[C@@]6(C)[C@]4(C)CC[C@H]3C2(C)C)C(OC2OC(CO)C(O)C(O)C2OC2OCC(O)C(O)C2O)C(O)C1O (stereo partly drawn) was read as D1 agonist 244, TRHR enhancer inactive, D1 antag inactive, D1 potentiator inactive and TRHR agonist 48.
Screening CCOc1ccc(S(=O)(=O)Nc2ccc(C(=O)N3CC(C)OC(C)C3)cc2)cc1 (stereo not drawn) returned D1 agonist 31, TRHR enhancer inactive, D1 antag inactive, D1 potentiator inactive and TRHR agonist inactive.
For CCOC(=O)c1c(NC(=O)CN2C(=O)NC(C)(c3ccc(OC(F)F)cc3)C2=O)sc(C)c1C (stereo not drawn) the results were D1 agonist 31.4, TRHR enhancer inactive, D1 antag inactive, D1 potentiator inactive and TRHR agonist inactive.
